Like-named read-outs stand apart in the source and are kept apart here. Among all 13,000 compounds or so, about 3,200 (25%) showed an effect of 50% or more. The list shows a part of the results.
Tested on: P. falciparum stage V gametocytes
Parameters: BacTiter-Glo ATP luminescence viability of purified stage V gametocytes in 384-well plates, per cent inhibition versus DMSO
Conditions: 48 h, 5 µM, inhibitor

Structure (SMILES)	% Inhibition [%]	% Inhibition (% Inhibition) [%]
N#Cc1ccc2c(c1)CCN(CCC1CCC(NC(=O)/C=C/c3cnc4ccccc4c3)CC1)CC2 (stereo not shown) [TCMDC-139662]	-42.99	
O=C(C=Cc1ccccc1Br)NC1CCC(CN2CCC(c3c[nH]c4ccccc34)CC2)CC1 (stereo not shown) [TCMDC-139917]		13.62
O=C(c1cccc(-c2noc(C(F)(F)F)n2)c1)N1CCN(c2nsc3ccccc23)CC1 [TCMDC-132425]	-18.4	
O=C(C=Cc1cccc(Cl)c1Cl)NC1CCC(CN2CCC(c3c[nH]c4ccccc34)CC2)CC1 (stereo not shown) [TCMDC-139920]		-3.877
CCC(O)c1ccc(Br)cc1NC(=O)c1cccc(Cl)c1 (stereo not shown) [TCMDC-125394]	16.03	
O=C(Nc1ccccc1)N1CCOC(CCN2CCC(F)(F)CC2)(c2ccc(Cl)c(Cl)c2)C1 (stereo not shown) [TCMDC-135565]	-12.88	
COc1cc(C)nc2ccc(NC(=O)Nc3ccccc3[N+](=O)[O-])cc12 [TCMDC-139396]	3.442	
O=c1cc(NCCCNCc2cc(C(F)(F)F)ccc2F)[nH]c2ccccc12 [TCMDC-139423]	-83.26	
Cc1ccccc1C1CCN(C2CCC(NC(=O)/C=C/c3cccc(Cl)c3Cl)CC2)CC1 (stereo not drawn) [TCMDC-133519]	-94.66	
CCCCNCc1cc(Cl)c2ccccc2c1O [TCMDC-137599]	77.6	
O=C(C=Cc1ccccc1C(F)(F)F)NC1CCC(CN2CCC(c3c[nH]c4ccccc34)CC2)CC1 (stereo not shown) [TCMDC-139915]		18.99
O=C(OCC1CCN(Cc2ccccc2)C1)c1ccc(Cl)cc1 (stereo not drawn) [TCMDC-138995]	-9.252	
O=C(Nc1cccc(C(F)(F)F)c1)c1cc([N+](=O)[O-])cc2cn[nH]c12 [TCMDC-125395]	7.696	
Cc1ccc(CNc2ccc3ncc(-c4cccc(C(=O)NCCN(C)C)c4)n3n2)c(C)c1 [TCMDC-136684]	104.7	
O=C(/C=C/c1ccccc1O)NC1CCC(CN2CCC(c3c[nH]c4ccccc34)CC2)CC1 (stereo not shown) [TCMDC-139720]		84.95
CC1(C)N=C(N)N=C(N)N1OCCCOc1cc(Cl)cc(Cl)c1 [TCMDC-131790]	16.66	
CCCc1nc2c(N3CC(NC(=O)/C=C/c4ccccc4)C3)cccc2n1C1CC1 [TCMDC-134613]	8.32	
COc1ccc(-c2ccc(NC(=O)c3ccc(Cl)cc3)cc2)cc1CN(C)CCN(C)C [TCMDC-132511]	46.96	
COC(=O)c1ccc(CC(C)NCC(O)c2ccc(C(O)CNC(C)Cc3ccc(C(=O)OC)cc3)cc2)cc1 (stereo not shown) [TCMDC-131545]	100.9	
O=S(=O)(c1ccc(OCc2ccc(Cl)cc2)cc1)c1cc2c(cc1OCc1ccccc1)CCN(C1CCC1)CC2 [TCMDC-135998]	60.24	
CCOCn1c(-c2ccccc2)cc2c3c(N)nc(N)nc3ccc21 [TCMDC-137979]	108.5	
COc1ccc2c(c1)nc(CN=C(N)N)n2Cc1ccc(Cl)cc1 [TCMDC-142042]	28.73	
O=C(/C=C/c1ccc(Cl)cc1)NCCCCCN1CCCN(C(=O)Nc2ccc(F)c(Cl)c2)CC1 [TCMDC-136101]	-6.119	

Structure (SMILES)	% Inhibition [%]	% Inhibition (% Inhibition) [%]
O=C(Cn1c(SCc2cccc(F)c2F)cc(=O)c2ccccc21)N(CCn1ccnc1)Cc1ccc(-c2ccc(C(F)(F)F)cc2)cc1 [TCMDC-141468]	91.6	
C[C@H]1CN(Cc2cccc(-c3cc(CNC(=O)c4cccc(CN5CCN(CCOc6ccccc6)CC5)c4)ccc3F)c2)CCN1 [TCMDC-136210]	110.3	
C=C[C@H]1CN2CC[C@H]1C[C@H]2[C@H](O)c1cc(-c2ccc(Cl)cc2)nc2ccc(OC)cc12 [TCMDC-139009]	109.5	
CCCc1cc(C)ccc1OCCCON1C(NC(=O)OCC)=NC(NC(=O)OCC)=NC1(C)C [TCMDC-131343]	12.88	
C=CCOC(=O)N1CCC(CNCc2cccc(-c3cccc(-c4nc5ccccc5[nH]4)c3)c2)C1.O=C(O)C(F)(F)F (stereo not shown) [TCMDC-133046]	-7.738	
CC(Cc1ccc(NC(=O)c2ccc(CNCCc3ccccc3)cc2)cc1)NCCc1cccc(Cl)c1 (stereo not drawn) [TCMDC-139867]	108.4	
Cc1cc(=O)[nH]c2cc(Nc3ccnc(Nc4cccc(C(N)=O)c4)n3)ccc12 [TCMDC-138710]	20.95	
N#CC(c1ccc(Br)cc1)c1ccc2c(C(F)(F)F)cc(C(F)(F)F)nc2n1 (stereo not drawn) [TCMDC-123754]	9.304	
CC(C)COc1cc(C(=O)Nc2cnc3ccccc3c2)ccc1[N+](=O)[O-] [TCMDC-139142]	13.84	
COc1ccc(N2CCN(CCCCNC(=O)c3ccc(NC(=O)c4ccc(Cl)cc4)cc3)CC2)c(OC)c1 [TCMDC-138121]	-18.96	
O=C(NCC(CCN1CCC(c2c[nH]c3ccccc23)CC1)c1ccccc1)Nc1ccc(Cl)c(Cl)c1 (stereo not shown) [TCMDC-139626]	1.901	
COc1cc(NC(=O)c2sc(-c3ccc(Cl)cc3)cc2Cl)ccc1OCCN1CCCC1 [TCMDC-135556]	-58.99	
N=c1n(Cc2ccc(Cl)cc2)c2ccccc2n1CC(O)c1ccc(Cl)c(Cl)c1 (stereo not drawn) [TCMDC-123813]	91.34	
Cn1ccc2c3c(N)nc(N)nc3ccc21 [TCMDC-139863]	5.526	
O=C(C=Cc1ccccc1C(F)(F)F)NC1CCC(CN2CCC(c3c[nH]c4ccccc34)CC2)CC1 (stereo not shown) [TCMDC-139903]		54.81
O=C(/C=C/c1ccc(Cl)c(Cl)c1)NCCCCN1CCC(c2c[nH]c3ccccc23)CC1 [TCMDC-139333]	-7.285	
CC(=O)Nc1ccc(CN2CCC(CNC(=O)c3cc(-c4cccc(C(F)(F)F)c4)cs3)C2)cc1.O=C(O)C(F)(F)F (stereo not drawn) [TCMDC-134456]	0.3319	
Cc1ccoc1C(=O)Nc1ccc(-c2cccc(-c3nc4c(C)cccc4[nH]3)c2)cc1 [TCMDC-136837]	-21.37	
COc1ccc(Nc2nccc(-c3cccc(NC(=O)c4cc5cc(F)ccc5[nH]4)c3)n2)cc1 [TCMDC-133307]	7.51	
CCCCCN1CCC(NS(=O)(=O)c2cccc(C(=O)Nc3ccc(C(F)(F)F)cc3)c2)C1 (stereo not shown) [TCMDC-132486]	-23.98	
O=C(/C=C/c1ccccc1O)NC1CCC(CN2CCC(c3c[nH]c4ccccc34)CC2)CC1 (stereo not shown) [TCMDC-139705]		20.65
CC(C)CCN1CCCN(Cc2cccc(C(=O)Nc3ccc(C(C)(C)C)cc3)c2)CC1 [TCMDC-136605]	-26.48	
O=C(C=Cc1ccccc1Br)NC1CCC(CN2CCC(c3c[nH]c4ccccc34)CC2)CC1 (stereo not shown) [TCMDC-139905]		19.58

Structure (SMILES)	% Inhibition [%]	% Inhibition (% Inhibition) [%]
O=C(O)/C=C/c1cccc(F)c1F [TCMDC-124298]	-5.397	
Cc1c(CNCCCNc2cc(=O)c3ccccc3[nH]2)sc(C(F)=C(F)F)c1Br [TCMDC-141189]	-2.633	
Oc1ccc(CCNCCCCCNCCCc2ccc(Cl)cc2)cc1O [TCMDC-131279]	112.4	
CCN(CC)CCCNC(=O)/C(=C/C=C/c1cc2cc(Cl)c(Cl)cc2[nH]1)OC [TCMDC-139008]	50.29	
CCCCC(NCC)c1ccc(OCCOc2ccc(C(CCCC)NCC)cc2)cc1 (stereo not shown) [TCMDC-137612]	115.6	
O=c1cc(NCCCNC2CCOc3c(I)cc(Cl)cc32)[nH]c2ccccc12 (stereo not shown) [TCMDC-139489]	-10.52	
COc1ccc(-c2ccc(NC(=O)c3cccc(Cl)c3)cc2)cc1CN1CCCC1 [TCMDC-132525]	40.62	
N=C(N)NCCN(Cc1ccccc1)c1ccccc1 [TCMDC-131837]	26.01	
CN(C)CCN(C)Cc1cccc(-c2ccc3c(Nc4cc(O)c(Cl)cc4F)ccnc3c2)c1 [TCMDC-138432]	25.38	
COc1cc(F)c2nccc([C@@H](O)CN3CCC(NCc4cc5c(cc4F)OCCO5)CC3)c2c1 [TCMDC-141570]	69.54	
COc1cc(F)c2nccc([C@@H](O)CN3CCC(NCc4nc5c(F)cccc5[nH]4)CC3)c2c1 [TCMDC-140970]	-8.506	
O=C(/C=C/c1ccccc1Cl)NC1CCC(CN2CCC(c3c[nH]c4ccccc34)CC2)CC1 (stereo not shown) [TCMDC-139699]		83.67
O=C(/C=C/c1ccccc1Cl)NC1CCC(CN2CCC(c3c[nH]c4ccccc34)CC2)CC1 (stereo not shown) [TCMDC-139714]		34.23
COCc1cccc(-c2cc(-c3ccc(S(C)(=O)=O)cc3)cnc2N)c1 [TCMDC-133342]	35.59	
CCN(CC)CCON=Cc1cc(C)c2[nH]c3ccc(OCc4ccccc4)cc3c2c1C [TCMDC-132058]	-17.27	
CN1CCN(CC2(Nc3nccc(NCCc4cn(C)c5ccccc45)n3)CCCCC2)CC1 [TCMDC-135122]	114.3	
CC1(C)N=C(N)N=C(N)N1O [TCMDC-131576]	-2.875	
O=c1cc(NCCCNCc2ccc(Cl)c(Cl)c2)[nH]c2ccc(Cl)cc12 [TCMDC-139400]	23.89	
COc1cccc(NC(=O)Nc2c(-c3cccc(C(F)(F)F)c3)c(C(F)(F)F)nn2C)c1 [TCMDC-124575]	19.24	
CN(C)C(=O)c1ccc(CN(Cc2cccc(OC(C)(C)C)c2)Cc2ccc3c(c2)OCCO3)cc1 [TCMDC-136614]	66.69	
COc1ccc(-c2cccc(NC(=O)c3cccc(C#N)c3)c2)cc1CN(C)CCO [TCMDC-132625]	94.55	

— paper PMC4552634, “A New Set of Chemical Starting Points with Plasmodium falciparum Transmission-Blocking Potential for Antimalarial Drug Discovery” (PLoS ONE, 2015)
